The text below walks through data of PubChem BioAssay (NCI).

Some test systems named below: HCT-15 colon; HT29 colon; SNB-75 CNS; SNB-19 CNS; U251 CNS; PC-3 prostate; SK-MEL-5 melanoma; UACC-62 melanoma; LOX IMVI melanoma; SK-MEL-28 melanoma; SK-MEL-2 melanoma; EKVX NSCLC; SN12C renal; UO-31 renal; TK-10 renal; ACHN renal; CAKI-1 renal; A498 renal; CCRF-CEM leukemia; MOLT-4 leukemia.
What all share (assay): NCI-60 one-dose screen, 48 h (100 = growth as untreated, 0 = no growth, -100 = all killed)
Common to all, as to conditions: 10 µM unless noted

Molecules are shown by their SMILES. Compounds without any hit were thinned out: in the full panel of roughly 83,000, 20% have a hit.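 Each cell line was grown in a 96-well plate and treated with one concentration of compound for 48 hours. Values below 10 were considered active.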 Unmarked numbers belong to inactive results. Active and inactive are the calls of the source.

As to `Clc1nc(Cl)c2ncn(CCOCCn3cnc4c(Cl)nc(Cl)nc43)c2n1`, the growth is -78.7% (active) in the assay with HCT-15 colon; -60.5% (active) in the assay on HT29 colon; -92.3% (active) with SNB-75 CNS; -89.3% (active) in the assay on SNB-19 CNS; -72.3% (active) in the assay with U251 CNS; -93.4% (active) in the assay with PC-3 prostate. Moreover, the growth with SK-MEL-5 melanoma was -91.5% (active); with UACC-62 melanoma, -95.9% (active); with LOX IMVI melanoma, -83.2% (active); in the assay on SK-MEL-28 melanoma, -95.7% (active); with SK-MEL-2 melanoma, -76.8% (active); in the assay on EKVX NSCLC, -91.1% (active). For the same molecule, the growth was -83.6% (active) in the assay on SN12C renal; -95.4% (active) in the assay on UO-31 renal; -86% (active) in the assay with TK-10 renal; -89.1% (active) in the assay with ACHN renal; -94.6% (active) in the assay on CAKI-1 renal; -92.4% (active) in the assay with A498 renal. Moreover, the growth was -45.2% (active) in the assay with CCRF-CEM leukemia and -68.9% (active) in the assay with MOLT-4 leukemia.
For the molecule `COc1ccc(C(=O)c2cc3c(N)c(C(=O)Nc4cccc(Cl)c4C)sc3nc2C)cc1`, the growth is 15.9% in the assay on HCT-15 colon; 6.48% (active) in the assay with HT29 colon; -7.69% (active) in the assay with SNB-75 CNS; 39.9% in the assay on SNB-19 CNS; 14.4% in the assay with U251 CNS; 21.7% in the assay with PC-3 prostate. The growth is -23.8% (active) with SK-MEL-5 melanoma; 32% in the assay with UACC-62 melanoma; 21.9% in the assay with LOX IMVI melanoma; 63.3% with SK-MEL-28 melanoma; 36.9% in the assay on SK-MEL-2 melanoma; 39.6% with EKVX NSCLC. For the same molecule, the growth with SN12C renal was 20.3%; in the assay on UO-31 renal, 21.7%; in the assay on TK-10 renal, 50.9%; in the assay with ACHN renal it was 24.1%; in the assay on CAKI-1 renal it was 15.6%; in the assay on A498 renal, -12.4% (active). For the same molecule, the values for the growth with CCRF-CEM leukemia and in the assay on MOLT-4 leukemia were 5.42% (active) and 8.51% (active), respectively.
As for `COc1ccc(-c2nc(N/N=C/c3cccc(O)c3)nc(N3CCOCC3)c2C#N)cc1`, the growth with HCT-15 colon is 46.9%; with HT29 colon, 72.6%; in the assay with SNB-75 CNS, 23.6%; in the assay on SNB-19 CNS, 85.9%; in the assay with U251 CNS it was 58.9%; in the assay on PC-3 prostate, 56.5%. For the same molecule, the growth with SK-MEL-5 melanoma was 80.1%; with UACC-62 melanoma, 90.1%; with LOX IMVI melanoma, 79.6%; with SK-MEL-28 melanoma, 33.9%; with SK-MEL-2 melanoma, 85.6%; with EKVX NSCLC, 88.7%. Besides, the growth is 78.3% in the assay on SN12C renal; 34.4% with UO-31 renal; 88.4% in the assay with TK-10 renal; 57.8% in the assay with ACHN renal; 77% in the assay on CAKI-1 renal; 85.7% in the assay on A498 renal. The figures for the growth in the assay on CCRF-CEM leukemia and with MOLT-4 leukemia were 26.3% and 39.8%, respectively.
As for `ClCC1(Cn2cnc3c(Cl)nc(Cl)nc32)COC1`, the growth with HCT-15 colon was 45.9%; with HT29 colon, 76.8%; in the assay with SNB-75 CNS it was 85.4%; in the assay with SNB-19 CNS, 88.8%; in the assay on U251 CNS it was 89.2%; in the assay with PC-3 prostate, 66.3%. The growth in the assay with SK-MEL-5 melanoma was 98.4%; with UACC-62 melanoma, 91.6%; with LOX IMVI melanoma it was 45.2%; in the assay on SK-MEL-28 melanoma, 89.9%; with SK-MEL-2 melanoma, 90.7%; with EKVX NSCLC, 100%. Further, the growth in the assay on SN12C renal was 95.6%; in the assay on UO-31 renal it was 88.7%; in the assay on TK-10 renal, 85.2%; with ACHN renal, 94.9%; with CAKI-1 renal, 49%; in the assay with A498 renal, 89.6%. Besides, the results for the growth in the assay with CCRF-CEM leukemia and with MOLT-4 leukemia were 71.5% and 87.7%, respectively.
For the molecule `COc1cc(NCC(C)(O)CN(CC(C)C)CC(C)C)c2nc(C)ccc2c1` (stereo not given), the growth was 67.7% in the assay with HCT-15 colon; 82% in the assay on HT29 colon; 81.4% in the assay with SNB-75 CNS; 87.9% with SNB-19 CNS; 94.9% in the assay with U251 CNS; 64.5% in the assay on PC-3 prostate. Besides, the growth was 86.4% with SK-MEL-5 melanoma; 68.3% with UACC-62 melanoma; 86.7% in the assay on LOX IMVI melanoma; 99.3% with SK-MEL-28 melanoma; 96.8% in the assay with SK-MEL-2 melanoma; 91.5% with EKVX NSCLC. The growth in the assay on SN12C renal was 81%; in the assay on UO-31 renal, 54.5%; in the assay with TK-10 renal, 119%; in the assay on ACHN renal, 79%; in the assay on CAKI-1 renal, 67.7%; with A498 renal, 56.5%. The growth in the assay on CCRF-CEM leukemia is 85.4%; with MOLT-4 leukemia, 80.7%.
Consider `COc1ccccc1Nc1cc(O)c2c(=O)cc(-c3ccccc3)oc2c1`, for which the growth is 29.3% in the assay on HCT-15 colon; 17% with HT29 colon; -4.79% (active) in the assay on SNB-75 CNS; 43.9% in the assay with SNB-19 CNS; 22.1% in the assay on U251 CNS; 54.5% with PC-3 prostate. In addition, the growth in the assay on SK-MEL-5 melanoma was 24.6%; in the assay with UACC-62 melanoma, 35.8%; in the assay on LOX IMVI melanoma it was 39.9%; in the assay on SK-MEL-28 melanoma it was 56.5%; with SK-MEL-2 melanoma, 13.7%; with EKVX NSCLC it was 57.4%. Further, the growth in the assay on SN12C renal is 36.6%; in the assay with UO-31 renal, 46.6%; in the assay on TK-10 renal it was 66.3%; in the assay on ACHN renal it was 50.8%; with CAKI-1 renal it was 41.3%; with A498 renal, 11.6%. The growth was 7.29% (active) in the assay with CCRF-CEM leukemia and 25.9% in the assay on MOLT-4 leukemia.
In the case of `COc1ccc(C(=O)c2cc3c(N)c(C(=O)Nc4cccc(Cl)c4)sc3nc2C)cc1`, the growth in the assay with HCT-15 colon is 21%; in the assay on HT29 colon, -3.3% (active); in the assay with SNB-75 CNS it was -10.1% (active); with SNB-19 CNS, 41.8%; in the assay on U251 CNS, 23%; in the assay on PC-3 prostate, 27.9%. Also, the growth with SK-MEL-5 melanoma was 9.91% (active); in the assay with UACC-62 melanoma, 39.3%; with LOX IMVI melanoma, 48.2%; with SK-MEL-28 melanoma, 65.7%; in the assay on SK-MEL-2 melanoma, 39.8%; in the assay on EKVX NSCLC it was 39.4%. The growth with SN12C renal is 42.7%; in the assay on UO-31 renal, 42.7%; in the assay on TK-10 renal it was 49.9%; in the assay with ACHN renal it was 49.3%; in the assay with CAKI-1 renal, 44.1%; in the assay on A498 renal it was -0.876% (active). The growth was 8.14% (active) with CCRF-CEM leukemia and 20.2% in the assay with MOLT-4 leukemia.
Take `COc1ccc(C(O)c2cc3c(N)c(C(=O)Nc4cccc(OC)c4)sc3nc2C)cc1` (stereo not given): the growth in the assay with HCT-15 colon is 15.6%; with HT29 colon it was 2.47% (active); in the assay with SNB-75 CNS, -2.98% (active); in the assay with SNB-19 CNS it was 36.1%; with U251 CNS, 9.2% (active); in the assay with PC-3 prostate, 16.2%. In addition, the growth in the assay with SK-MEL-5 melanoma was -35.4% (active); with UACC-62 melanoma it was 23.6%; in the assay with LOX IMVI melanoma, 30.8%; in the assay with SK-MEL-28 melanoma it was 59%; with SK-MEL-2 melanoma, 22.6%; in the assay on EKVX NSCLC it was 33.8%. The growth was 23.6% with SN12C renal; 25% in the assay with UO-31 renal; 39.9% with TK-10 renal; 27% with ACHN renal; 24.4% in the assay with CAKI-1 renal; -17% (active) in the assay with A498 renal. Besides, the growth was 7.53% (active) with CCRF-CEM leukemia and 16.3% with MOLT-4 leukemia.
